For 40 compounds, Potency results are on record in PubChem BioAssay (NCATS).

Records with an inconclusive call do not appear. Entries that show only a call come without a potency. Active and inactive are the calls of the source. Calls follow the shape of the dose curve; as a rule, active = well fitted inhibition curve with a large enough effect; inconclusive = small, poorly fitted or top-dose-only effect; inactive = flat fitted curve, though single readings scatter.
Potency is read from the fitted curve at half-maximal effect.

In this experiment the test system is astro (control astrocytes). Description: Drug repurposing screens with cells derived from glioblastoma tumor samples (AID 1345199). Also: nearly all actives have a fitted effect of over 40% in size. To be noted: viability, ATP luminescence, 48 h; series mostly up to 45.9 µM. As for the experimental part: CD133+ cells were isolated from GBM patient biopsies and cultured as neurospheres. Neurospheres from four patients were used to screen the NCATS pharmaceutical collection (NPC) library of approved drugs and bioactive compounds. […] The neurospheres were incubated with drugs for 48 hours in 1536-well format, then assayed with an ATP content cell viability assay. […] These hits were cherry picked to confirm activity in the four original GBM lines screened plus three other slower growing GMB lines (unable to yield enough cells for a full primary screen). Variable activities of the confirmed primary hits in the different GBM patient lines were observed. The patient line 206 responded to the greatest number of compounds and line 923 responded to the least amount of active compounds.
`N[C@H](CC(=O)O)C(=O)O`: the Potency result is “inactive”.

For `O=C1NCCN1c1ncc([N+](=O)[O-])s1`, the Potency result was “inactive”.

In the case of `O=C(CCCN1CCC(C(=O)c2ccc(F)cc2)CC1)c1ccc(F)cc1`, the Potency result was “inactive”.

In the case of `CN(C)C=Nc1c(I)cc(I)c(CCC(=O)O)c1I`, the Potency entry was “inactive”.

As for `O=C(OC[C@H]1O[C@@H](OC(=O)c2cc(O)c(O)c(OC(=O)c3cc(O)c(O)c(O)c3)c2)[C@H](OC(=O)c2cc(O)c(O)c(OC(=O)c3cc(O)c(O)c(O)c3)c2)[C@@H](OC(=O)c2cc(O)c(O)c(OC(=O)c3cc(O)c(O)c(O)c3)c2)[C@@H]1OC(=O)c1cc(O)c(O)c(OC(=O)c2cc(O)c(O)c(O)c2)c1)c1cc(O)c(O)c(OC(=O)c2cc(O)c(O)c(O)c2)c1`, the Potency is 2820 nM (active).

Consider `C[C@H](N)C(=O)N[C@@H](C)P(=O)(O)O`, for which the Potency entry was “inactive”.

Regarding `C=CCN1CCCC1CNC(=O)c1cc(S(N)(=O)=O)cc(OC)c1OC` (stereo not given), the Potency result was “inactive”.

Consider `CCCC(CCC)C(=O)OC1C[C@H]2CC[C@@H](C1)[N+]2(C)C` (stereo not given in full), for which the Potency entry is “inactive”.

`O=C1c2ccccc2CN2C(=O)c3ccccc3CN12`: the Potency entry is “inactive”.

Take `CCC(=O)OC(OP(=O)(CCCCc1ccccc1)CC(=O)N1C[C@H](C2CCCCC2)C[C@H]1C(=O)O)C(C)C` (stereo not given in full): the Potency entry is “inactive”.

As to `NCC(O)CC(=O)O` (stereo not given), the Potency result was “inactive”.

Regarding `O=C(CO)[C@@H](O)[C@H](O)[C@@H](O)C(=O)O`, the Potency entry is “inactive”.

For the compound `NCCN`, the Potency entry was “inactive”.

On to `Oc1ccc(Cl)c2c1CCC2`, for which the Potency result was “inactive”.

With `CCCCC`, the Potency result was “inactive”.

With `CC(C)(C)NCC(O)c1ccc(O)c(CO)n1` (stereo not given), the Potency result is “inactive”.

Consider `CC(C)(C)c1ccc2c(S(=O)(=O)O)c(C(C)(C)C)ccc2c1`, for which the Potency entry is “inactive”.

With `CCCCCCCCCC(=O)NO`, the Potency result is “inactive”.

`COC(=O)c1ccccc1O`: the Potency entry is “inactive”.

On to `CO[C@H]1C[C@H](O[C@H]2[C@H](C)[C@@H](O[C@@H]3O[C@H](C)C[C@H](N(C)C)[C@H]3O)[C@@H](C)C[C@]3(CO3)C(=O)[C@H](C)[C@@H](O)[C@@H](C)[C@@H](C)OC(=O)[C@@H]2C)O[C@@H](C)[C@@H]1O`, for which the Potency entry was “inactive”.

With `CC(=O)NCCCS(=O)(=O)O`, the Potency entry was “inactive”.

For the compound `CCCC(=O)O`, the Potency entry is “inactive”.

As for `Cc1ccc(C(C)(C)c2ccc(C)cc2)cc1`, the Potency result is “inactive”.

Take `N#Cc1ccc2c(c1)N(CCCN1CCC(O)CC1)c1ccccc1S2`: the Potency result is “inactive”.

Consider `CC(=O)OCC1=C(C(=O)O)N2C(=O)[C@@H](NC(=O)Cc3ccccc3)[C@H]2SC1`, for which the Potency result is “inactive”.

On to `CC(C)CCCCCCc1ccc(O)cc1`, for which the Potency entry was “inactive”.

As to `O=P(O)(O)OP(=O)(O)O`, the Potency result was “inactive”.

For the compound `C[C@H](CCC(=O)O)[C@H]1CC[C@H]2[C@@H]3[C@H](O)C[C@@H]4C[C@H](O)CC[C@]4(C)[C@H]3C[C@H](O)[C@]12C`, the Potency result was “inactive”.

For the compound `Oc1cc(O)cc(O)c1`, the Potency result was “inactive”.

For the compound `CNC(=O)[C@H](Cc1c[nH]c2ccccc12)NC(=O)[C@@H](CC(=O)NO)CC(C)C`, the Potency entry was “inactive”.

In the case of `C=CCCCCCCCCC(=O)OC`, the Potency result was “inactive”.

Turning to `Cc1cc(C(=O)NCCc2ccc(S(=O)(=O)NC(=O)NN3CCCCCC3)cc2)no1`, the Potency entry is “inactive”.

As to `O=C(O)[C@H]1C(=CCO)O[C@H]2CC(=O)N12`, the Potency entry is “inactive”.

As for `CCCCC(CC)CCC(CC(C)C)OS(=O)(=O)O` (stereo not given), the Potency result was “inactive”.

For the compound `O=C(Cc1cccs1)N[C@@H]1C(=O)N2C(C(=O)[O-])=C(C[n+]3ccccc3)CS[C@H]12`, the Potency result is “inactive”.

`NC(N)=NCC1COc2ccccc2O1` (stereo not given): the Potency result is “inactive”.

Consider `O=C(OCc1ccccc1)c1cccnc1`, for which the Potency entry was “inactive”.

As to `Nc1nc(=O)n([C@@H]2CS[C@H](CO)O2)cc1F`, the Potency result was “inactive”.

Regarding `COc1cc(S(C)=O)ccc1-c1nc2ncccc2[nH]1` (stereo not given), the Potency entry was “inactive”.

`CCN(CC)CCOc1ccccc1OC`: the Potency result is “inactive”.
